Bioassay records: PubChem BioAssay, National Center for Advancing Translational Sciences (NCATS)
Only some compounds are listed: those with a hit (about 12% of all), similar ones and a draw of the others.
JMJD2A Tudor = JMJD2A Tudor domain (human) inhibition | AlphaScreen JMJD2A-Tudor / H3K4me3 peptide binding | Potency, µM (titrated, usually from 114 µM), for the others: at the highest dose activity change, negative = inhibition, hits mostly inhibitors | 4.4% of 390,000 active | AID 504339; further: on the % scale 0 is the no-effect control and ±100 the full control effect; nearly all actives have a fitted effect of over 50% in size
G9a block = blocks human histone lysine methyltransferase G9a | 8.8% of 350,000 active | G9a H3K9 monomethylation, AlphaScreen, 2 h | AID 504332 | Q96KQ7 | Potency, µM (doses to about 102 µM), without a hit: top-dose activity, negative = inhibition, hits mostly inhibitors; further: on the % scale 0 is the no-effect control and ±100 the full control effect; nearly all actives have a fitted effect of over 75% in size
Target sequence (Q96KQ7 913-1193 limits assumed): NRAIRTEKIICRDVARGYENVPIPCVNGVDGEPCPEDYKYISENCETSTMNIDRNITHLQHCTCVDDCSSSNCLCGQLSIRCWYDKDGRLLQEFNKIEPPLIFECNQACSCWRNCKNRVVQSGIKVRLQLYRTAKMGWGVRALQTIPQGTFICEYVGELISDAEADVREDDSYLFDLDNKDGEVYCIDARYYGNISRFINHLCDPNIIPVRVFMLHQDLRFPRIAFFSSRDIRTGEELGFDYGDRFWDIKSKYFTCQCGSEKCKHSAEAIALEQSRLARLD
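Using a bead-based AlphaScreen, monomethylated H3K9 product from 2 h room-temperature reactions (G9a 20 nM, peptide 500 nM, SAM 20 uM) was detected with 0.5 ug/mL rabbit anti-H3K9me1 antibody.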
BAZ2B inh = blocks human BAZ2B | AlphaScreen BAZ2B-H3K14Ac peptide displacement | Potency, µM (series often up to 114 µM), inactives show top-dose activity change, negative = inhibition, usual class: inhibitors | 4.4% of 360,000 active | Q9UIF8 | AID 504333; further: on the % scale 0 is the no-effect control and ±100 the full control effect; nearly all actives have a fitted effect of over 60% in size
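BAZ2B (50 nM) with biotin-H3(5-23)K14Ac peptide (50 nM) in PBS pH 7.4, 0.01% Tween-20, preformed 30 min, then compound 30 min at room temperature; top concentration 110uM. AlphaScreen streptavidin donor/nickel chelate acceptor beads (10 ug/mL final), 20 min dark, signal read.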
HP1b binding inh = blocks HP1-beta chromodomain binding to methylated histone tails. Potency, µM (highest dose often 114 µM), without a hit: top-dose activity change, negative = inhibition, hits mostly inhibitors. P83916. AlphaScreen HP1-beta / biotin-H3K9me3 peptide binding. 0.56% of 390,000 active; further: nearly all actives have a fitted effect of over 70% in size
Target sequence (P83916 whole entry, looked up): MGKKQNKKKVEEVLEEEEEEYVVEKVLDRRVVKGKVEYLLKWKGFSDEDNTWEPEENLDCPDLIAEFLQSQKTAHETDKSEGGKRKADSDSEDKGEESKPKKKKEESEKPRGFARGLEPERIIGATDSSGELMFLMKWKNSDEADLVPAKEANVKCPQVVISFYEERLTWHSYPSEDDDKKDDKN
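HP1-beta protein (50 nM final) preincubated 30 min at room temperature with biotinylated H3(1-18)K9me3 peptide (50 nM) in PBS pH 7.4, 0.01% Tween-20, then compound added for 30 min. AlphaScreen streptavidin donor/nickel chelate acceptor beads (10 ug/mL final), 30 min dark, luminescence read.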
Sfp PPTase inh = inhibitors of Bacillus subtilis Sfp phosphopantetheinyl transferase. Q9F4F7. Biochemical Sfp PPTase activity, qHTS. Potency, µM, without a hit: largest response in the series, negative = inhibition, actives largely listed as inhibitors. 3.5% of 310,000 active;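 further: the enzyme is Sfp with the accession as filed and its product quenches rhodamine fluorescence; 0% = enzyme reaction without inhibitor and -100% = no enzyme wells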
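Step 1, compound plus 15 nM Sfp-PPTase, 15 min, room temperature. Step 2, add rhodamine-CoA (5 uM) and BHQ-2-YbbR (12.5 uM). Step 3, read 525/598 nm fluorescence at 0 and 30 min.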
Active calls of the source: *; u = inconclusive; x = not tested or not shown; [ ] = another dose, or the depositor's remark. The call rests on the fitted dose curve; in most records, active means well fitted curve in the direction sought with a large enough effect; inconclusive means small, poorly fitted or top-dose-only effect, or another doubt; inactive means no such curve, though single readings can be large; an effect the other way counts as inactive or inconclusive. Potency means the concentration at half of the fitted maximal effect.

SMILES	JMJD2A Tudor	G9a block	BAZ2B inh	HP1b binding inh	Sfp PPTase inh
CSc1nsc(/C=C/Nc2ccc(C(=O)O)cc2)c1C#N	u	13µM*	40µM*	u	-23%
Cc1[nH]n(-c2ccccc2)c(=O)c1N=Nc1ccc(F)cc1	u	4.5µM*	4.5µM*	-20%	6%
N=c1c2c(-c3ccccc3)c(-c3ccccc3)n(Cc3ccccc3)c2ncn1CCCn1ccnc1	u	u	50µM*	-10%	u
COc1ccccc1C(=O)Nc1cc2c(cc1C(=O)O)OCCCO2	-12%	2%[59 µM]	7%	16%	31%
CN(CC1COc2ccccc2O1)C(=O)c1cccc(S(=O)(=O)N2CCCC2)c1 (centres undefined)	-8%	1µM*	-5%	23%	x
COc1cccc(CNC(=O)CCC2CCCN(C(=O)c3cc(C)on3)C2)c1 (centres undefined)	-14%	7%	-2%	25%	6%
O=c1c(-c2ccco2)[n+]([O-])c2ccccc2n1OCc1ccccn1	-6%	u	10%	15%	-6%
Cc1cccc(OCC(=O)Nc2cccc(-c3nc4ccccc4s3)c2)c1	-2%	13%[59 µM]	5%	56%	x
O=C(CSc1nnc(SCc2ccccc2)s1)N/N=C/C=C/c1ccco1	40µM*	13µM*	25µM*	25µM*	35µM*
COc1ccccc1NS(=O)(=O)c1cc(NC(=O)c2cccc(S(=O)(=O)N(C)C)c2)ccc1N1CCOCC1	-21%	18µM*	4%	41%	x
CCCn1c2ccccc2c2nnc(SCc3[nH]c(=O)[nH]c3C(=O)CCCCC(=O)OCC)nc21	-20%	u	-21%	34%	25µM*
CC(=O)Nc1ccc(S(=O)(=O)N(Cc2ccco2)Cc2cc3ccccc3[nH]c2=O)cc1	-18%	35µM*	-31%	55%	1%
Cc1ccc2nc(NC(=O)COC(=O)c3ccccn3)sc2c1	-18%	-11%	-35%	33%	1%
Cn1c(=O)[nH]c(NC2CCCCC2)c([N+](=O)[O-])c1=O	-6%	1%[59 µM]	-2%	33%	1%
CCCCOc1ccccc1C1CC(=O)NC2=C1C(=O)CCC2 (centres undefined)	-1%[11.4 µM]	5%[2.33 µM]	-4%	46%	24%
COc1ccccc1N1CCN(c2nc3ccccc3nc2C(C#N)C(=O)OC(C)C)CC1 (centres undefined)	u	14µM*	u	-19%	-3%
COc1ccc(-c2cn(-c3ccc(C)c(Cl)c3)c(=S)[nH]2)cc1OC	-15%	50µM*	-10%	-4%	-24%
CC(NC(=O)CSc1nc(=O)cc(N)n1CCc1ccccc1)c1ccccc1 (centres undefined)	20%[57.1 µM]	-11%	11%	19%	29%
Cc1cc(C(=O)N2CCN(S(C)(=O)=O)CC2)cs1	1%	-4%[12.7 µM]	1%	22%	7%
O=[N+]([O-])c1ccc(Cl)c(CN2CCCCCC2)c1	1.3µM*	25µM*	56µM*	u	-4%
COCCSc1ccccc1C(=O)N1CCCC1	-8%	-27%[2.33 µM]	0%	43%	-10%
C=CCn1c(Cc2cccs2)nnc1SCC(=O)NCc1ccco1	u	45µM*	u	19%	8%
CC(C(=O)Nc1ccc(Br)cc1)N(C)CC(=O)NCc1ccco1 (centres undefined)	-7%	8.9µM*	-5%	25%	x
CC(=O)NC1(C(F)(F)F)C(=O)Nc2c1c(=O)[nH]c(=O)n2Cc1ccco1 (centres undefined)	-20%	-20%[59 µM]	-39%	28%	-14%
C/C(=N\NS(=O)(=O)c1ccc(Br)cc1)c1ccncc1	-11%	0%	-2%	22%	0%
SMILES	JMJD2A Tudor	G9a block	BAZ2B inh	HP1b binding inh	Sfp PPTase inh
CCOc1cc(/C=C2\C(=O)N(Cc3ccco3)C(C)=C2C(=O)OC)ccc1O	18µM*	8.9µM*	50µM*	20µM*	20µM*
COC(=O)Oc1ccc(/C=N/NC(=O)CN(c2ccccc2Br)S(C)(=O)=O)cc1OC	-24%	10%[0.501 µM]	-5%	13%	4%
NC(=O)c1ccccc1-c1nc(-n2ccnc2)c2ccccc2n1	x	10%[0.501 µM]	x	x	6%
O=C(COC(=O)CCc1nc2ccccc2c(=O)[nH]1)Nc1ccc2c(c1)OCO2	3%	56µM*	-17%	41%	11%
Cc1cc(C(=O)COc2ccccc2C#N)c(C)n1C1CC1	-5%	13%[0.501 µM]	-9%	19%	x
COc1ccc(OCC(=O)Nc2ccc(OC)c(S(=O)(=O)N3CCCCC3)c2)cc1	-24%	0%[0.501 µM]	-7%	27%	x
N#Cc1cccc(NC(=O)CSc2ccc3c4c(cccc24)C(=O)c2ccccc2-3)c1	-16%	u	-3%	28%	11%
CCc1c(C)nc2nncn2c1Nc1ccc(Cl)cc1	-9%	-17%[59 µM]	-1%	38%	x
C/C(CCN1CCc2nc(-c3ccccc3)c(-c3ccccc3)cc2C1)=N\OC[C@@H](O)COCc1ccco1	x	x	x	x	10%
Cc1cc(F)ccc1S(=O)(=O)Nc1ccc(O)c(Sc2ncn[nH]2)c1	-29%	40µM*	-1%	-6%	u
COc1cnn(-c2ccccc2)c(=O)c1SCc1ccc(Cl)cc1Cl	29%	33%[12.7 µM]	13%	126%	u
COc1ccccc1CNC(=O)CC12CC3CC(CC(Br)(C3)C1)C2	11%	1%	-9%	22%	4%
Cc1cccc(C(=O)NCCc2n[nH]c(=S)n2C)c1	u	11µM*	-2%	10%	u
CN(C)S(=O)(=O)c1ccc(N2CCCC2)c(C(=O)Nc2ccc(F)cc2F)c1	-11%	11µM*	8%	13%	x
CC(=O)Oc1c(Sc2ccccc2[N+](=O)[O-])c(C)nn1C(C)(C)C	u	45µM*	u	-18%	9%
O=C(O)CC/C(=C\c1ccc(Cl)c([N+](=O)[O-])c1)c1nc2ccccc2s1	-25%	-48%	-39%	19%	-14%
O=[N+]([O-])c1ccccc1OCC(O)CN1CCN(CC(O)COc2ccccc2[N+](=O)[O-])CC1 (centres undefined)	-12%	x	5%	18%	12%
COc1ccc(C(=O)Nn2c(CCC(=O)O)ccc2-c2ccc(C)cc2)cc1OC	50µM*	-30%	-25%	-19%	3%
COc1ccc(/C=C/C(=O)ONC2=NCCCCC2)cc1OC	-14%	-12%	-13%	24%	10%
O=C(NC(=S)NCC1CCCO1)c1ccccc1[N+](=O)[O-] (centres undefined)	-5%	x	-11%	8%	-18%
Nc1nc(-c2ccc(F)cc2)cs1	-23%	45µM*	u	-39%	9%
CN1CCN(C(=O)c2cn(C)c3ccc(S(=O)(=O)N(C)C4CCCCC4)cc3c2=O)CC1	-27%	56µM*	-28%	20%	14%
